Rows were chosen to be rich in hits. Some 6.9% of all compounds tested hit in one or more screens of this group.
NR3A LBD binder: modulators (binders) of human NR3A ligand-binding domain. NR3A LBD differential scanning fluorimetry, Tm shift; 0% = protein alone, 100% = glycine-bound protein. Tm shift relative to glycine control, % at 25 µM. 2.5% of 340,000 active. AID 1259313;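 active = melting temperature shift of at least 10% of the positive control shift, at one fixed dose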
SKKanGAS inh: inhibitors of SKKanGAS S. pyogenes growth in kanamycin (SK-promoter or general growth effect); AID 1662; inhibition, % at 7.5 µM; BacTiter-Glo, 6 h; 1.3% of 300,000 active;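 active = mean replicate score, as percent of positive control median, at least 50; inconclusive = mean below 50 but one replicate at or above 50; inactive = mean and every replicate below 50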;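 also: strain carries kanamycin resistance gene driven by streptokinase promoter and grows in 40 µg/ml kanamycin; loss of luminescence reflects streptokinase promoter inhibition or plain growth inhibition; 0% = median of DMSO wells and 100% = positive control at its reference dose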
MPTP inh: inhibitors of mitochondrial permeability transition pore | isolated mouse mitochondria, Ca2+ swelling absorbance, 30 min | inhibition, % at 10 µM | 1.4% of 360,000 active;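 active = inhibition of 50% or more, scaled per plate between neutral and stimulator controls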;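 also: 0% = DMSO wells given calcium and 100% = 1 mM EGTA wells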
Mdm2 MdmX PPI: human Mdm2/MdmX binding inhibition; O15151+Q00987; SaOS-2 split-luciferase Mdm2/MdmX complementation, luminescence; inhibition, % at 8 µM; 3% of 330,000 active; AID 485346;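 active = inhibition of at least 50% at 8 µM in the primary screen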
Target sequence (O15151 whole entry, looked up): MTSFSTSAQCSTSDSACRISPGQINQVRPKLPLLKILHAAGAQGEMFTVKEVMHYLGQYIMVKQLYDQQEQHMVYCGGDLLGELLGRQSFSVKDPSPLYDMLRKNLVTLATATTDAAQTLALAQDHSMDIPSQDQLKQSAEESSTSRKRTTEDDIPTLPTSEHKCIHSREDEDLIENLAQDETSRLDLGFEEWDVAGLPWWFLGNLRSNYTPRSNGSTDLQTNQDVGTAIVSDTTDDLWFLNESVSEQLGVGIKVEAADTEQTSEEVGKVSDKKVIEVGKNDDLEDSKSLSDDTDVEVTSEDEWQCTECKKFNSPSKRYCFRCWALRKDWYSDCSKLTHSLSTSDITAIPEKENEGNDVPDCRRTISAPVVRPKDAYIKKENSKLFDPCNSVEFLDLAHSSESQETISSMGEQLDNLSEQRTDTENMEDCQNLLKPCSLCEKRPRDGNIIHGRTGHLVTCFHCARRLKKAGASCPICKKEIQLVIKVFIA
Target sequence (Q00987 whole entry, looked up): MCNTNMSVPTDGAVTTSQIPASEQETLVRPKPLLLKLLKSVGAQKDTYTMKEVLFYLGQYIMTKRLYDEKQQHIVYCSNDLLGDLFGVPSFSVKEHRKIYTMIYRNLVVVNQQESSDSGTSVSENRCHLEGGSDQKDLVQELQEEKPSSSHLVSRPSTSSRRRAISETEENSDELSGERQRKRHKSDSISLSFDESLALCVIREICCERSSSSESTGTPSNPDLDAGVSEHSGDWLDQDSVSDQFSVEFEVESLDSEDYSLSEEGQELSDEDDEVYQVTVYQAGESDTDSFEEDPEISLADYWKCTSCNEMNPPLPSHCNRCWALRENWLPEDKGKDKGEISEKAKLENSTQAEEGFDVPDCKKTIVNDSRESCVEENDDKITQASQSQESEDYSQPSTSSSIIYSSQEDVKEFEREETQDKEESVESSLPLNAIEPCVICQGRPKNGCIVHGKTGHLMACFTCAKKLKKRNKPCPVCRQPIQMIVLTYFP
Beta cell apopt: blocks beta cell apoptosis; INS-1E cytokine-induced death, ATP luminescence, 48 h; percent of positive-control rescue, neutral wells zero; protection from apoptosis, % (no concentration beside the values); 0.8% of 300,000 active; AID 435005;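 active = Every replicate reaches about 75%, or at least half do and their mean reaches it too, limit read from the data; inconclusive = At least half of replicates reach the limit but their mean does not; inactive = Under half of replicates reach the limit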;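 also: 0% = cytokine-treated negative control wells and 100% = positive control rescue; higher means more ATP so stronger rescue from cytokine killing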
CSC inhib: cancer stem cell inhibition. cancer stem cell-like cells viability, luminescence. 1.1% of 300,000 active. inhibition, % at 7.5 µM. AID 2717; in the data active = inhibition above about 75%; inconclusive = no clear call, values can overlap the other calls; tested in HMLE shEcad cells
Mdm2-MdmX conf: human Mdm2/MdmX binding inhibition, confirmed. shares compounds with Mdm2 MdmX PPI. inhibition, % at 8 µM. 55% of 10,000 active. luminescent assay; in the data active = inhibition above about 40%
Full FLuc ctr: inhibits full-length luciferase, flagging false Mdm2/MdmX hits. shares compounds with Mdm2 MdmX PPI. SaOS-2 full-length luciferase counterscreen, luminescence. inhibition, % at 8 µM. 77% of 6,200 active;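 active = mean inhibition at 8 µM reaching about 37%, which flags the compound as non-specific, limit read from the data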;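 also: p53-null SaOS-2 cells with luciferase driven by a doxycycline-inducible promoter; compound on cells about two nights before reading with doxycycline added after day one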
* marks the source's active call; other numbers are inactive results; u = inconclusive; x = no result shown; + = active, no number.

SMILES	NR3A LBD binder	SKKanGAS inh	MPTP inh	Mdm2 MdmX PPI	Beta cell apopt	CSC inhib	Mdm2-MdmX conf	Full FLuc ctr
CCCCCOC(=O)c1[nH]c2c(c1C)C(=O)CC(c1ccco1)C2 (stereo not given)	-0.3	-0.1	0.1	64.6*	-3.4	73.3	51.5*	88.6*
COc1ccc(N=C2S/C(=C\c3ccc(N4CCOCC4)o3)C(=O)N2CCc2c[nH]c3ccccc23)cc1	x	59.5*	-1.8	94.7*	104.7*	-2.0	98.7*	2.1
CCOP(=O)(OCC)c1nc(-c2cccc3ccccc23)oc1NCc1ccccc1	-0.5	26.8	0.6	-6.9	-3.7	x	x	x
CC(C)C1CC(CCNCc2ccc(N(C)C)cc2)(c2ccccc2)CCO1 (stereo not given)	-1.0	4.6	3.3	34.0	2.0	-30.1	x	x
COc1cc(-c2cc(C(=O)Nc3ccc(O)cc3)c3ccccc3n2)cc(OC)c1OC	-3.4	16.1	0.3	38.4	9.6	26.5	x	x
C=CCn1c(O)c(C2=c3ccccc3=NC2=O)s/c1=N/c1nccs1	-0.5	-38.3	6.5	79.4*	2.7	-5.7	22.8	x
CC(C)(C)c1ccc(OCC(=O)NCc2ccco2)c(Br)c1	-6.0	7.4	-1.0	5.3	-6.4	9.3	x	x
COc1ccc2cc(C(=O)C3CCCN(C(=O)CCc4cnn(C)c4)C3)ccc2c1 (stereo not given)	0.4	-5.3	2.3	-73.5	-6.0	3.0	x	x
CN(C)c1ccc(/C=C2/SC(=O)N(CCN=C3NS(=O)(=O)c4ccccc43)C2=O)cc1	-6.1	3.8	6.8	60.5*	4.3	0.8	20.9	x
Cc1ccc(-c2cnn3c(N4CCOCC4)cc(C)nc23)cc1	-1.2	1.8	0.8	63.8*	-8.2	4.6	69.4*	+
Cc1cc2c(cc1C)CSC(c1ccccc1OC(=O)C(C)(C)C)SC2	2.0	25.6	-1.1	42.9	-1.2	8.1	x	x
COc1cc2c(c(OC)c1OC)C(c1ccc(C)cc1)CC(=O)O2 (stereo not given)	4.5	x	-0.5	9.8	x	x	x	x
COc1ccc(C2c3ccc4ccccc4c3Oc3ncn(CCCO)c(=N)c32)cc1OC (stereo not given)	-1.0	-10.1	-3.8	78.3*	7.3	48.9	70.7*	47.7*
COc1ccc(C(CNC(=O)c2ccc(S(=O)(=O)N3CC(C)CC(C)C3)cc2)N(C)C)cc1 (stereo not given)	-0.8	x	7.3	51.4*	6.0	34.4	17.1	x
CCCn1c(SCC(=O)N(C)C2CCCCC2)n[nH]c1=O	x	x	-1.8	x	x	x	x	x
Cc1nc(SCC(=O)Nc2ccccc2C(F)(F)F)c(C#N)c(C)c1CC(=O)c1ccc(Br)cc1	x	-11.5	x	52.8*	10.7	33.1	10.3	x
COc1ccc(C2=NN(C(=O)c3ccco3)C(c3cc4ccccc4nc3Cl)C2)cc1 (stereo not given)	0.9	12.3	x	81.7*	3.7	-16.8	8.3	x
Cc1cc(C(=O)COC(=O)c2ccc(O)cc2)c(C)n1-c1ccccc1F	-3.7	-2.1	1.1	56.8*	-2.0	x	64.1*	137.8*
COc1cccc(/C=N/Nc2nc(Nc3ccc([N+](=O)[O-])cc3)nc(N3CCCC3)n2)c1O	22.8*	72.9*	0.4	96.1*	59.9	x	89.4*	39.1*
COc1ccc(CN2C(=O)C(CC(=O)NCCCCc3ccccc3)CC(C(=O)N3CCCCCC3)=C2C)cc1 (stereo not given)	x	x	-1.0	x	x	x	x	x
O=C(NCc1ccco1)c1ccc(Cl)c(S(=O)(=O)N2CCCC2)c1	2.5	x	-0.6	-1.0	0.6	-9.6	x	x
COc1ccc(C(=O)CCN2CCN(c3ccccc3F)CC2)cc1	-0.5	-10.7	3.4	1.3	-11.6	u	x	x
Cc1c(Cl)cccc1NC(=O)C1COc2ccccc2O1 (stereo not given)	0.5	3.7	-3.6	-10.3	x	-1.3	x	x
CCC(CC)N=C1NS(=O)(=O)c2cc([N+](=O)[O-])ccc21	-1.8	3.1	-1.0	-25.8	7.0	2.4	x	x
Cc1ccc2cc(CN(CCCN(C)C)C(=S)NCc3ccccc3)c(=O)[nH]c2c1C	-0.6	-3.9	7.8	55.4*	0.0	-2.1	31.1	x

Screening data from PubChem BioAssay.
